Bioassay records deposited in PubChem BioAssay by National Center for Advancing Translational Sciences (NCATS).
Pol beta inh – DNA polymerase beta (human) inhibition. AID 485314. Pol beta primer extension/strand displacement, fluorescence kinetic. 340,000 compounds, 1.3% hits. Potency, µM (top dose mostly 114 µM), usual class: inhibitors. P06746
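Reaction started by 50 nM substrate onto compound-treated Pol beta (10 nM, 15 min preincubation, room temperature); plates read at 0 min and 10 min. Normalized concentration-effect data fitted by four-parameter Hill equation.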
TDP1 inh – TDP1 (human) enzyme inhibition; Q9NUW8; recombinant TDP1, AlphaScreen DNA substrate cleavage; Potency, µM (doses to about 130 µM), most hits filed as inhibitors; 350,000 compounds, 0.28% hits; AID 485290; further: nearly all actives have a fitted effect of over 40% in size
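Recombinant human Tdp1 (E. coli-expressed, 1 nM final) preincubated with compounds 15 min at room temperature, then 5'-biotin/3'-phosphotyrosine-FITC DNA substrate (15 nM final) added for 5 min. AlphaScreen beads (10 ug/ml final) added 10 min; cleavage lowers signal.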
POLH inh – inhibitors of human DNA polymerase eta. AID 588591. recombinant Pol eta, fluorescent DNA replication assay. Q9Y253. Potency, µM (titrated, usually from 114 µM), usual class: inhibitors. 390,000 compounds, 1.2% hits
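Pol eta (10 nM) was preincubated with compounds for 15 min at room temperature, after which fluorescent replication substrate (50 nM final) was added to start the reaction. Fluorescence was read kinetically at 0 and 10 min.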
Pol kappa inh – inhibitors of human DNA polymerase kappa | purified Pol kappa, fluorescent DNA synthesis assay, 10 min | Potency, µM (series often up to 107 µM), actives largely listed as inhibitors | 400,000 compounds, 0.53% hits
Target sequence (Q9UBT6 whole entry, looked up): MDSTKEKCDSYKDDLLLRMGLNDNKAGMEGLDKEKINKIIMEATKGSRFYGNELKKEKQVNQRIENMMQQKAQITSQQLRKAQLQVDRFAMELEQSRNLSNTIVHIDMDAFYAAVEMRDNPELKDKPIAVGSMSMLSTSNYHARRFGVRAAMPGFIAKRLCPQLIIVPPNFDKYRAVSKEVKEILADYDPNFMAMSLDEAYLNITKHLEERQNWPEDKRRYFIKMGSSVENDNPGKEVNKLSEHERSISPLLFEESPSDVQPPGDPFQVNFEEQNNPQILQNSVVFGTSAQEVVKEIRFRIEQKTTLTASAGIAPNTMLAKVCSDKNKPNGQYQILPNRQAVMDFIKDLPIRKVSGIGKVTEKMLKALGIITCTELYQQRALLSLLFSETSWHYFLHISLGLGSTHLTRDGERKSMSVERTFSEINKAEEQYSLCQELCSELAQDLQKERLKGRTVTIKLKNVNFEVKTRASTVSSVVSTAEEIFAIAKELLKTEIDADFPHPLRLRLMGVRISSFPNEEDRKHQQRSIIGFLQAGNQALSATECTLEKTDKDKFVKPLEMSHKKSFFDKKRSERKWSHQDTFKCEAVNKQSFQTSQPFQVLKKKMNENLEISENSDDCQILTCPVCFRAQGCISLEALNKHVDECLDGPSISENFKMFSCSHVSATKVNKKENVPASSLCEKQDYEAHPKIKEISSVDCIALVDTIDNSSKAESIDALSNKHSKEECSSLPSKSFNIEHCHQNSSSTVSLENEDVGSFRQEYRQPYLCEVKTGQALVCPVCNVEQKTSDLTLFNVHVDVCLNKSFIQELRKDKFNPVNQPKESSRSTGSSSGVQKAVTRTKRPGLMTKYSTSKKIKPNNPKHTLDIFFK
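Here, compound and 10 nM enzyme are combined for 15 min at room temperature; adding 50 nM substrate (final) starts DNA synthesis, tracked by fluorescence at 0 and 10 min against buffer-only wells.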
POLI inh – DNA polymerase iota (human) inhibition | Q9UNA4 | Pol iota fluorescent replication assay, 10 min | Potency, µM (top dose mostly 115 µM), usual class: inhibitors | 390,000 compounds, 1% hits | AID 588590
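Fluorescent replication assay read twice, at 0 min and 10 min after adding 50 nM (final) substrate. Enzyme (10 nM) and compounds were first incubated 15 min at room temperature; enzyme-free buffer wells were negative controls.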
Large screens that a line does not name were inactive; ! = a repeat was not active. Only some compounds are listed: those with a hit (about 2.4% of all), similar ones and a draw of the others. The call rests on the fitted dose curve; in most records, active means well fitted curve in the direction sought with a large enough effect; inconclusive means small, poorly fitted or top-dose-only effect, or another doubt; inactive means no such curve, though single readings can be large; an effect the other way counts as inactive or inconclusive.

CC(=O)Nc1ccc(-c2cn3cc(C)ccc3n2)cc1	none
Cc1ccc(S(=O)(=O)c2nc(-c3ccc(Cl)cc3)oc2N2CCCCCC2)cc1	none
N#Cc1ccccc1S(=O)(=O)N1CCN(C(=O)C2COc3ccccc3O2)CC1 (centres undefined)	TDP1 inh 40µM, POLH inh inconclusive, POLI inh 79µM (no result: Pol beta inh)
O=C(/C=C/c1ccc(O)c(O)c1)c1ccc(O)cc1O	Pol kappa inh 21µM (no result: Pol beta inh, POLH inh, POLI inh)
S=C1NC=NC2N=CNC12 (centres undefined)	TDP1 inh 14µM (no result: Pol beta inh, POLH inh, POLI inh)
Brc1cccc[n+]1Cc1ccccc1C[n+]1ccccc1Br	none (no result: Pol beta inh, TDP1 inh, POLH inh)
CN(Cc1ccccc1)c1ccc(/C=C/c2nc3ccccc3s2)cc1	Pol kappa inh 25µM, POLI inh 89µM (no result: Pol beta inh, TDP1 inh, POLH inh)
COc1ccccc1OC(C)C(=O)Nc1cccc(-c2nc3ccccc3o2)c1 (centres undefined)	Pol beta inh 50µM, POLH inh inconclusive, Pol kappa inh inconclusive, POLI inh 89µM (no result: TDP1 inh)
COc1ccc(C2=Nn3c(nnc3-c3cc(OC)cc(OC)c3)SC2)cc1	none (no result: Pol beta inh, POLH inh, Pol kappa inh, POLI inh)
O=C(O)CCc1ccc(-c2ccccc2)n1CC(=O)O	POLI inh inconclusive
CCC1=NN2C(=N)/C(=C\c3ccc(SCc4ccco4)o3)C(=O)N=C2S1	Pol beta inh 12.6µM, POLH inh 15.8µM, Pol kappa inh inconclusive, POLI inh 22.4µM
Cc1ccc(NS(=O)(=O)c2ccc3c(c2)CCC(C)(C)O3)cc1C	none (no result: Pol beta inh, POLH inh, Pol kappa inh, POLI inh)
CS(=O)(=O)c1ccc(C(=O)Nc2ccc(-c3nc4ccccc4[nH]3)cc2)cc1	none
Cc1cccc(NC(=O)Cn2cc(C(=O)c3ccco3)c3ccccc32)c1C	Pol beta inh inconclusive, POLH inh 79.4µM, POLI inh inconclusive
CN(Cc1cnc2nc(N)nc(N)c2n1)c1ccc(C(=O)N[C@@H](CCC(=O)O)C(=O)O)cc1	Pol beta inh 39.8µM, POLH inh 31.6µM!, Pol kappa inh inconclusive, POLI inh 31.6µM!
CCOC(=O)c1c(C)oc2nc(C)nc(NCc3cccc(Cl)c3)c12	none
O=C(NCc1ccccc1)c1ccc(Cn2cc(C(F)(F)F)ccc2=O)cc1	none
CCCCC(=O)OCC(=O)C1(O)Cc2c(O)c3c(c(O)c2C(OC2CC(NC(=O)C(F)(F)F)C(O)C(C)O2)C1)C(=O)c1c(OC)cccc1C3=O (centres undefined)	Pol kappa inh inconclusive, POLI inh inconclusive (no result: Pol beta inh, TDP1 inh)
O=C(O)c1ccccc1O	none
COC(=O)N1CCN(/[N+]([O-])=N/Oc2ccc([N+](=O)[O-])cc2[N+](=O)[O-])CC1	POLI inh inconclusive (no result: Pol beta inh, POLH inh)
N#Cc1nc(Nc2cc(F)cc(F)c2)c2ncn(C3CCCC3)c2n1	none (no result: Pol beta inh, POLH inh, Pol kappa inh, POLI inh)
c1ccc(-c2csc3ncnc(Sc4nnnn4-c4ccccc4)c23)cc1	none (no result: Pol beta inh, TDP1 inh, POLH inh)
O=C(CCS(=O)(=O)c1ccccc1)Nc1nc2cc3c(cc2s1)OCO3	Pol beta inh inconclusive, POLH inh inconclusive, POLI inh 70.8µM
COc1ccc(-c2[nH]ncc2C(=O)NCc2cccc(F)c2)cc1	none (no result: POLH inh)
CCNC(=O)OCCC12CC3CC(CC(C3)C1)C2	none
Nc1c(C(=O)OCC(=O)Nc2cccc([N+](=O)[O-])c2)[nH]c(=O)[nH]c1=O	POLH inh 25µM, POLI inh inconclusive (no result: Pol beta inh)
COc1ccc2c(Cl)c(-c3nnc(SCC(N)=O)n3C)sc2c1	none
CCOC(=O)c1c(NC(=O)/C=C/C(=O)O)sc(C)c1-c1ccc(C(C)(C)C)cc1	Pol beta inh inconclusive, POLH inh 22.4µM, POLI inh inconclusive
COC(=O)CCCC1=CC2=CC(=O)C(C)(OC(=O)C3CCCC3)C(=O)C2=CO1 (centres undefined)	Pol beta inh 45µM, POLH inh 20µM, Pol kappa inh inconclusive, POLI inh 22µM
O=C(CN1C(=O)NC2(CCCCC2)C1=O)Nc1ccccc1Cl	POLI inh 89.1µM
CC(C)CCNC(=O)c1ccc2c(c1)NC(=O)C(CS(=O)(=O)Cc1cccc(Br)c1)N2 (centres undefined)	Pol beta inh 10µM, POLI inh inconclusive
COc1ccc(-c2csc(NC(=O)c3ccccc3NS(=O)(=O)c3ccc(C)cc3)n2)cc1	Pol beta inh inconclusive, POLH inh 20µM, Pol kappa inh inconclusive, POLI inh 31.6µM
Oc1ccc(CNCc2ccccc2F)c2cccnc12	none (no result: Pol beta inh, POLH inh, Pol kappa inh, POLI inh)
Cc1ccc(C(=O)Nc2cccc(C(=O)O)c2)cc1	none
CN(Cc1ccccc1)c1ccc(C=O)cc1	none (no result: Pol beta inh, TDP1 inh, POLH inh)
Cc1nnc(NC(=O)C2CCN(S(=O)(=O)c3cc([N+](=O)[O-])ccc3Cl)CC2)o1	none (no result: Pol beta inh)
Cc1ccnc2nc(C(=O)OCC(=O)c3ccc(NC(=O)CC(C)C)cc3)nn12	POLH inh inconclusive, POLI inh inconclusive (no result: Pol beta inh)
Cc1cccc(-n2ncc(C(=O)N3CCN(Cc4ccccc4)CC3)c2C2CCN(C(=O)OC(C)(C)C)CC2)c1	none
Cc1ccccc1CN1C(=O)C(O)(c2c[nH]c3ccccc23)c2cc(Cl)ccc21 (centres undefined)	POLI inh inconclusive
O=C1c2ccccc2-c2nnc(-c3ccc(F)cc3)cc21	POLI inh inconclusive
CN1C(=O)NC(c2ccccc2)C2=C1CN(c1ccc3ccccc3c1)C2=O (centres undefined)	POLH inh 11.2µM
NS(=O)(=O)c1ccc(Oc2ccc(S(N)(=O)=O)cc2)cc1	none
Cc1ccc(-c2nc(-c3ccccc3)no2)c(Cl)c1	TDP1 inh 56.2µM, POLI inh inconclusive
COc1ccccc1C(=O)NCCn1cc(SCC(=O)Nc2ccccc2F)c2ccccc21	none
CCOC(=O)CSc1nnc(-c2ccccc2)o1	POLI inh inconclusive
CC1(OC(=O)C2CCCC2)C(=O)C=C2C=C(c3ccsc3)OC=C2C1=O (centres undefined)	Pol beta inh 35µM, POLH inh 32µM, Pol kappa inh inconclusive, POLI inh 45µM
Cc1ccc([N+](=O)[O-])cc1S(=O)(=O)Nc1ccc(C(=O)NCC2CCCO2)cc1 (centres undefined)	POLH inh 79µM, POLI inh inconclusive (no result: Pol beta inh)
O=S(=O)(Nc1ccc(-c2ccc(N3CCCCC3)nn2)cc1)c1ccc(OC(F)(F)F)cc1	none
CN(C)/[N+]([O-])=N/Oc1cc(ON=[N+]([O-])N2CCN(c3ncccn3)CC2)c([N+](=O)[O-])cc1[N+](=O)[O-]	none (no result: Pol beta inh, POLH inh)
N#Cc1c(-c2cccc(Br)c2)cc(-c2ccco2)[nH]c1=O	Pol beta inh 18µM, POLH inh 50µM, POLI inh inconclusive
N#C/C(=C\c1ccc(-c2cccc(Cl)c2)o1)C(=O)Nc1cccc(C(F)(F)F)c1	POLI inh 89µM
O=C(/C=C/c1ccc([N+](=O)[O-])cc1)/C=C/c1ccco1	Pol beta inh 10µM (no result: POLH inh, Pol kappa inh, POLI inh)
CCCCN(CCCC)CC(O)c1cc(Cl)cc2c1-c1ccc(Cl)cc1C2=Cc1ccc(Cl)cc1 (centres undefined)	none (no result: Pol beta inh, TDP1 inh, POLH inh)
Cc1ccc(S(=O)(=O)N2CCN(C(=O)c3cccc(-n4cccc4)c3)CC2)cc1	POLH inh 18µM, Pol kappa inh 79µM, POLI inh 22µM (no result: Pol beta inh)
Cc1nc2ccccn2c1C(=O)N/N=C/c1ccc(CNC(=O)C(=O)Nc2ccccc2)o1	Pol beta inh inconclusive, POLH inh inconclusive, POLI inh 89µM
COc1ccccc1C1CN(c2ccccc2)N=C1c1cccs1 (centres undefined)	TDP1 inh 7.9µM
